Laboratory results reported in PubChem BioAssay AID1259418 (Broad Institute, 2018).
Hit rate of the full screen: of about 3,400 compounds, about 840 (25%) were called active. Not shown: some 11% with an inconclusive outcome. A selection follows. Measured potencies and affinities stand elsewhere. Values without a mark were called inactive.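 How the source made its calls: active means fitted half-maximal concentration of signal decrease at or below twice the sample's top tested concentration; inconclusive means flat curve between -70 and -30 percent, or poor fit; inactive means flat within 30 percent, signal rise, or potency above limit.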

Assay: inhibitors of Toxoplasma growth in IFN-γ-primed HeLa – cell-based, ME49Luc, luciferase, 72 h, dose response (AID 1259418)
Details: T. gondii ME49Luc in IFN-y HeLa, stronger effect = lower value, -100% = high-dose IFN-γ control wells; at 19.5 µM unless noted

| SMILES | max activity |
| --- | --- |
| Cc1cc(C)c2c(=O)n(Cc3nc(-c4ccccc4Cl)oc3C)c(=O)n(-c3ccccc3)c2n1 | -23.7% [at 10 µM] |
| Cc1ccc(-c2coc(-c3ccc(NC(=O)Nc4cccc(F)c4)cc3)n2)cc1 | -17.7% [at 0.35 µM] |
| Cc1ccc(S(=O)(=O)Nc2ccc(-c3nc(-c4ccc(C)c(C)c4)co3)cc2)cc1 | 33.8% [at 10 µM] |
| Cc1oc(-c2cccc(Cl)c2)nc1Cn1nnc(-c2nc(-c3cccnc3)no2)c1C | 8.12% [at 10 µM] |
| C/C=C/c1ccc(C2[C@H]3CNC[C@@H]2N3Cc2cc(F)ccc2F)cc1 (some centres undefined) | 24.5% [at 10 µM] |
| COCCCN=C(Nc1ccc(C(=O)O)cc1)N1CCN(c2ncnc3ccccc23)CC1 | 14.9% |
| Cc1ccc(-n2ncc3c(NCCCN4CCCC4=O)ncnc32)c(C)c1 | 50% |
| Cc1cccc(-n2ncc3c(NCCCn4ccnc4)ncnc32)c1 | 38.7% [at 5 µM] |
| Clc1cccc(CNc2ncnc3c2cnn3-c2ccccc2)c1 | 95.5% [at 10 µM] |
| Cc1cccc(-n2ncc3c(NCCc4ccccc4)ncnc32)c1 | -21.4% [at 0.35 µM] |
| COc1ccc(CCNc2ncnc3c2cnn3-c2cccc(C)c2)cc1OC | 11.8% [at 1.35 µM] |
| Cc1cccc(Nc2ncnc3c2cnn3-c2ccc(C)cc2C)c1 | -13.4% [at 10 µM] |
| Clc1ccc(-n2ncc3c(NCCc4ccccc4)ncnc32)cc1 | 36% |
| CCc1ccccc1Nc1ncnc2c1cnn2-c1cccc(C)c1 | 24.1% [at 10 µM] |
| C=CCNc1ncnc2c1cnn2-c1ccc(C)cc1C | 27.6% [at 5 µM] |
| COC(=O)CC(=O)Nc1ccc(-c2nc(-c3ccccc3)co2)cc1 | 102% |
| COc1ccc(NC(=O)Nc2ccc(-c3nc(-c4ccccc4)co3)cc2)cc1Cl | 10% |
| NC(=O)CN1CCOCCOCCN(CC(N)=O)CCOCC1 | 36.3% [at 10 µM] |
| COc1ccc(-c2nc3c(s2)CN(C(=O)Nc2ccccc2C)CC3)cc1OC | -11.5% [at 0.35 µM] |
| C/C=C/c1ccc(C2[C@H]3CNC[C@@H]2N3Cc2ccc3c(c2)OCO3)cc1 (some centres undefined) | 24% |
| Cc1ccc(S(=O)(=O)N2[C@@H]3CNC[C@H]2C3c2ccc(/C=C/c3ccccc3)cc2)cc1 (some centres undefined) | 32.9% [at 10 µM] |
| O=C(CCC1Nc2c3ccccc3nc(=S)n2C1=O)NC1CC1 (centres undefined) | -17.9% [at 1.35 µM] |
| COc1cccc(-c2ccc(C3[C@H]4CNC[C@@H]3N4C(=O)NC3CCCCC3)cc2)c1 (some centres undefined) | 32.8% [at 10 µM] |
| C/C=C/c1ccc([C@H]2[C@@H](C#N)N(C(=O)NC3CCCCC3)[C@H]2CO)cc1 | -14% [at 2.35 µM] |
| COc1ccc(N2CCN(c3nc(-c4ccc(Cl)cc4)nc4ccccc34)CC2)cc1 | 25.6% |
| CCOC(=O)C1CCN(C(=O)c2ccc(-c3csc(CC)n3)cc2)CC1 | 201% [at 10 µM] |
| Cn1cnc(S(=O)(=O)N2C[C@@H]3N[C@H](C2)C3c2ccc(-c3ccccc3F)cc2)c1 (some centres undefined) | 25.3% [at 10 µM] |

| SMILES | max activity |
| --- | --- |
| C/C=C/c1ccc(C2[C@H]3CNC[C@@H]2N3S(=O)(=O)c2ccccc2C)cc1 (some centres undefined) | 50.4% |
| N#Cc1ccc(-c2ccc(C3[C@@H]4CN(S(=O)(=O)c5ccc(F)cc5)C[C@H]3N4)cc2)cc1 (some centres undefined) | 13.9% |
| CCOc1ccc(-c2nc3c(s2)CN(S(=O)(=O)Cc2ccccc2)CC3)cc1 | -19.9% [at 0.16 µM] |
| COc1cccc(-c2ccc(C3[C@H]4CNC[C@@H]3N4CC3CCCCC3)cc2)c1 (some centres undefined) | 25.6% [at 10 µM] |
| COc1ccccc1-c1ccc(C2[C@H]3CNC[C@@H]2N3S(=O)(=O)c2ccc(F)cc2)cc1 (some centres undefined) | 43.5% |
| NC(=O)C1(N2CCCCC2)CCN(c2ncc(NC(=O)c3ccc(Cl)cc3)cc2C(=O)O)CC1 | -11.3% [at 10 µM] |
| Cc1ccc(-c2nc(CSc3nc4c(c(=O)[nH]3)CN(C(C)C)CC4)c(C)o2)cc1 | -15.7% |
| Cc1ccc(C)c(-c2coc(-c3ccc(NC(=O)Nc4ccc(F)cc4F)cc3)n2)c1 | -11.8% [at 2.6 µM] |
| COc1ccc(CNC(=O)CC2Nc3c4ccccc4nc(=S)n3C2=O)cc1 (centres undefined) | 22.9% [at 0.16 µM] |
| CCc1ccc(-c2noc(-c3nnn(Cc4nc(-c5ccc(OC)cc5)oc4C)c3C)n2)cc1 | -11.2% [at 1.35 µM] |
| CCc1nc(OCC(=O)Nc2c(C)cccc2C)c2ccccc2n1 | 19.2% [at 0.35 µM] |
| Cc1ccc(C2=NC3(CCN(CC(=O)Nc4cccc(C)c4)CC3)NC2=O)cc1 | -9.18% [at 5 µM] |
| CCOc1cccc(-c2noc(-c3nnn(Cc4nc(-c5ccccc5OC)oc4C)c3C)n2)c1 | 5.65% [at 0.35 µM] |
| CCOC(=O)c1nn(Cc2ccccc2)c2c1CN(C(=O)CN1CC(c3ccccc3)CC1=O)CC2 (centres undefined) | -5.83% [at 0.038 µM] |
| Cc1ccc2c(c1C)-n1cccc1C1(CCN(C(=O)COc3ccccc3)CC1)N2 | -7.11% [at 2.6 µM] |
| Nc1ccc(S(=O)(=O)NC(=O)c2ccccc2)cc1 | -6.84% [at 5 µM] |
| COc1cccc(CN2CCc3nc(SCc4nc(-c5ccc(C)cc5)oc4C)[nH]c(=O)c3C2)c1 | 42.8% |
| Cc1ccc(-c2coc(-c3ccc(NC(=O)C(C)(C)C)cc3)n2)c(C)c1 | 40.9% |
| CCc1ccccc1NC(=O)CN1CCC2(CC1)N=C(c1ccc(F)cc1)C(=O)N2 | -11.7% [at 0.35 µM] |
| CCc1nc(OCC(=O)Nc2ccc(C)cc2)c2ccccc2n1 | 32.4% |
| CCc1nc(OCC(=O)NCc2ccc(C)cc2)c2ccccc2n1 | 13.9% |
| CCc1nc(OCC(=O)NCc2ccc(F)cc2)c2ccccc2n1 | -17.9% [at 0.68 µM] |
| CCc1nc(OCC(=O)Nc2ccc(C)cc2Cl)c2ccccc2n1 | 18.6% [at 0.68 µM] |
| CCc1ccc(NC(=O)COc2nc(CC)nc3ccccc23)cc1 | -19.6% [at 1.35 µM] |
| CCc1nc(OCC(=O)Nc2cc(Cl)ccc2Cl)c2ccccc2n1 | 24.4% [at 2.6 µM] |
| CCc1nc(OCC(=O)Nc2ccc(C)c(C)c2)c2ccccc2n1 | 17.1% [at 0.35 µM] |
| Cc1nc(OCC(=O)Nc2ccc(C)c(F)c2)c2ccccc2n1 | 21.5% [at 10 µM] |
